# Source: the supplement of paper PMC12494721
# Where a name gives a salt, the structure may show the parent alone.
# Legend:
# Details in all cases: incubation time: 27 h, anaerobic, 37 °C;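 for the amine columns active = adjusted P below 0.05 in both replicates with a change the same way and a mean fold change under 0.8 or over 1.25; inactive = the rest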
# [1] = tested on: Clostridium sporogenes DSM 1664; experiment: growth (OD595) fold change vs plate DMSO controls (fold change (ratio)); higher = more growth
# Procedure, shortened: (§1)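 The 96-well mGAM cultures had been kept anaerobic for 27 h at 37 °C before being shaken and read at 595 nm. Blank subtraction, compound background correction with 20 µM compound solutions in water, and a calibration factor of 5 turned the readings into OD. Growth is given as the fold change versus the median of plate DMSO controls. Fold changes above 1.5 were set to NA, and the values are means of 2 biological replicates.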
# Escherichia coli IAI1 [2] = experiment: as above
# Procedure, shortened: as §1
# [3] = tested on: Klebsiella aerogenes DSM 30053; experiment: as above
# Procedure, shortened: as §1
# [4] = tested on: Ruminococcus gnavus DSM 108212; experiment: as above
# Procedure, shortened: as §1
# [5] = tested on: Klebsiella aerogenes DSM 30053; experiment: fold change of Histamine concentration vs plate DMSO controls (fold change (ratio)); higher = more amine produced, active = hit call of the paper (significant change in both replicates, either direction)
# Procedure, shortened: (§2)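 Anaerobic mGAM cultures of four gut bacterial strains were grown at 37 °C for 27 h in 80 µL wells, starting at OD 0.1 before 1:1 dilution. Compounds were at 20 µM final (sweeteners 50 µM). Whole cultures were extracted with cold acetonitrile/methanol containing 0.1% formic acid and centrifuged. Amines were quantified by LC–triple-quadrupole MS (dynamic MRM) against external calibration curves and drift-corrected within batch. Each value is the fold change versus plate DMSO controls, averaged over 2 biological replicates.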
# [6] = tested on: Clostridium sporogenes DSM 1664; experiment: fold change of Tryptamine concentration vs plate DMSO controls (fold change (ratio)); higher = more amine produced, active = hit call of the paper (significant change in both replicates, either direction)
# Procedure, shortened: as §2
# [7] = tested on: Ruminococcus gnavus DSM 108212; experiment: as above
# Procedure, shortened: as §2
# Escherichia coli IAI1 [8] = experiment: fold change of Putrescine concentration vs plate DMSO controls (fold change (ratio)); higher = more amine produced, active = hit call of the paper (significant change in both replicates, either direction)
# Procedure, shortened: as §2
# [9] = tested on: Klebsiella aerogenes DSM 30053; experiment: as above
# Procedure, shortened: as §2
# Escherichia coli IAI1 [10] = experiment: fold change of Cadaverine concentration vs plate DMSO controls (fold change (ratio)); higher = more amine produced, active = hit call of the paper (significant change in both replicates, either direction)
# Procedure, shortened: as §2
# [11] = tested on: Klebsiella aerogenes DSM 30053; experiment: as above
# Procedure, shortened: as §2
# [12] = tested on: Ruminococcus gnavus DSM 108212; experiment: fold change of 2-Phenylethylamine concentration vs plate DMSO controls (fold change (ratio)); higher = more amine produced, active = hit call of the paper (significant change in both replicates, either direction)
# Procedure, shortened: as §2
smiles,measurement,setting,value
COCCCOc1cc(C[C@@H](C[C@H](N)[C@@H](O)C[C@H](C(=O)NCC(C)(C)C(N)=O)C(C)C)C(C)C)ccc1OC [Aliskiren hemifumarate] (20 µM),growth,[1],1.02
same,growth,Escherichia coli IAI1 [2],0.992
same,growth,[3],1
same,growth,[4],0.808
same,fold change of Histamine concentration,[5],1.06 (inactive)
same,fold change of Tryptamine concentration,[6],1 (inactive)
same,fold change of Tryptamine concentration,[7],1.04 (inactive)
same,fold change of Putrescine concentration,Escherichia coli IAI1 [8],1 (inactive)
same,fold change of Putrescine concentration,[9],1.02 (inactive)
same,fold change of Cadaverine concentration,Escherichia coli IAI1 [10],1 (inactive)
same,fold change of Cadaverine concentration,[11],0.987 (inactive)
same,fold change of 2-Phenylethylamine concentration,[12],1.05 (inactive)
NS(=O)(=O)c1cc2c(cc1Cl)N=C(CSCc1ccccc1)NS2(=O)=O [Benzthiazide] (20 µM),growth,[1],1.1
same,growth,Escherichia coli IAI1 [2],0.998
same,growth,[3],1.02
same,growth,[4],1.08
same,fold change of Histamine concentration,[5],0.978 (inactive)
same,fold change of Tryptamine concentration,[6],0.983 (inactive)
same,fold change of Tryptamine concentration,[7],0.961 (inactive)
same,fold change of Putrescine concentration,Escherichia coli IAI1 [8],0.975 (inactive)
same,fold change of Putrescine concentration,[9],0.993 (inactive)
same,fold change of Cadaverine concentration,Escherichia coli IAI1 [10],1.02 (inactive)
same,fold change of Cadaverine concentration,[11],0.993 (inactive)
same,fold change of 2-Phenylethylamine concentration,[12],0.939 (inactive)
Clc1ccc(C(Cn2ccnc2)OCc2ccsc2Cl)c(Cl)c1 (configuration not stated) [Tioconazole] (20 µM),growth,[1],1.21
same,growth,Escherichia coli IAI1 [2],0.866
same,growth,[3],0.838
same,growth,[4],0.0103
same,fold change of Histamine concentration,[5],1.05 (inactive)
same,fold change of Tryptamine concentration,[6],0.957 (inactive)
same,fold change of Tryptamine concentration,[7],0.26 (active)
same,fold change of Putrescine concentration,Escherichia coli IAI1 [8],1.01 (inactive)
same,fold change of Putrescine concentration,[9],1.01 (inactive)
same,fold change of Cadaverine concentration,Escherichia coli IAI1 [10],0.982 (inactive)
same,fold change of Cadaverine concentration,[11],0.997 (inactive)
same,fold change of 2-Phenylethylamine concentration,[12],0.275 (active)
NC(CO)C(=O)NNCc1ccc(O)c(O)c1O (configuration not stated) [Benserazide hydrochloride] (20 µM),growth,[1],0.879
same,growth,Escherichia coli IAI1 [2],1.06
same,growth,[3],0.985
same,growth,[4],0.988
same,fold change of Histamine concentration,[5],1.08 (inactive)
same,fold change of Tryptamine concentration,[6],0.965 (inactive)
same,fold change of Tryptamine concentration,[7],1.03 (inactive)
same,fold change of Putrescine concentration,Escherichia coli IAI1 [8],1.19 (inactive)
same,fold change of Putrescine concentration,[9],1.03 (inactive)
same,fold change of Cadaverine concentration,Escherichia coli IAI1 [10],0.994 (inactive)
same,fold change of Cadaverine concentration,[11],0.991 (inactive)
same,fold change of 2-Phenylethylamine concentration,[12],1.03 (inactive)
Cn1ccnc1S [Methimazole] (20 µM),growth,[1],1.17
same,growth,Escherichia coli IAI1 [2],1.11
same,growth,[3],0.998
same,growth,[4],1.13
same,fold change of Histamine concentration,[5],1.04 (inactive)
same,fold change of Tryptamine concentration,[6],0.989 (inactive)
same,fold change of Tryptamine concentration,[7],0.998 (inactive)
same,fold change of Putrescine concentration,Escherichia coli IAI1 [8],1.17 (inactive)
same,fold change of Putrescine concentration,[9],1 (inactive)
same,fold change of Cadaverine concentration,Escherichia coli IAI1 [10],0.976 (inactive)
same,fold change of Cadaverine concentration,[11],0.984 (inactive)
same,fold change of 2-Phenylethylamine concentration,[12],0.993 (inactive)
CC(=O)O[C@]1(C(C)=O)CC[C@H]2[C@@H]3C=C(C)C4=CC(=O)CC[C@]4(C)[C@H]3CC[C@@]21C [Megestrol acetate] (20 µM),growth,[1],1.03
same,growth,Escherichia coli IAI1 [2],1.1
same,growth,[3],0.998
same,growth,[4],1.07
same,fold change of Histamine concentration,[5],0.981 (inactive)
same,fold change of Tryptamine concentration,[6],1.05 (inactive)
same,fold change of Tryptamine concentration,[7],1.04 (inactive)
same,fold change of Putrescine concentration,Escherichia coli IAI1 [8],1.2 (inactive)
same,fold change of Putrescine concentration,[9],0.971 (inactive)
same,fold change of Cadaverine concentration,Escherichia coli IAI1 [10],0.982 (inactive)
same,fold change of Cadaverine concentration,[11],1.01 (inactive)
same,fold change of 2-Phenylethylamine concentration,[12],1.04 (inactive)
C=C1C[C@@]23CC[C@H]4[C@@](C)(CCC[C@@]4(C)C(=O)O[C@@H]4O[C@H](CO)[C@@H](O)[C@H](O)[C@H]4O)[C@@H]2CC[C@]1(O[C@@H]1O[C@H](CO)[C@@H](O)[C@H](O)[C@H]1O[C@@H]1O[C@H](CO)[C@@H](O)[C@H](O)[C@H]1O)C3 [Stevioside] (50 µM),growth,[1],0.957
same,growth,Escherichia coli IAI1 [2],1
same,growth,[3],0.995
same,growth,[4],0.976
same,fold change of Histamine concentration,[5],0.984 (inactive)
same,fold change of Tryptamine concentration,[6],0.986 (inactive)
same,fold change of Tryptamine concentration,[7],0.947 (inactive)
same,fold change of Putrescine concentration,Escherichia coli IAI1 [8],0.989 (inactive)
same,fold change of Putrescine concentration,[9],0.863 (inactive)
same,fold change of Cadaverine concentration,Escherichia coli IAI1 [10],1.04 (inactive)
same,fold change of Cadaverine concentration,[11],1.1 (inactive)
same,fold change of 2-Phenylethylamine concentration,[12],0.971 (inactive)
C#C[C@]1(O)CC[C@H]2[C@@H]3CCC4=C(CCC(=O)C4)[C@H]3CC[C@@]21C [Norethynodrel] (20 µM),growth,[1],0.978
same,growth,Escherichia coli IAI1 [2],1.04
same,growth,[3],1
same,growth,[4],1.02
same,fold change of Histamine concentration,[5],1.03 (inactive)
same,fold change of Tryptamine concentration,[6],0.936 (inactive)
same,fold change of Tryptamine concentration,[7],1.03 (inactive)
same,fold change of Putrescine concentration,Escherichia coli IAI1 [8],1.04 (inactive)
same,fold change of Putrescine concentration,[9],1.03 (inactive)
same,fold change of Cadaverine concentration,Escherichia coli IAI1 [10],0.979 (inactive)
same,fold change of Cadaverine concentration,[11],1.01 (inactive)
same,fold change of 2-Phenylethylamine concentration,[12],0.989 (inactive)
COC1=C(OC)C(=O)C(CCCCCCCCCCO)=C(C)C1=O [Idebenone] (20 µM),growth,[1],1.18
same,growth,Escherichia coli IAI1 [2],1
same,growth,[3],1.01
same,growth,[4],0.839
same,fold change of Histamine concentration,[5],1.06 (inactive)
same,fold change of Tryptamine concentration,[6],1.02 (inactive)
same,fold change of Tryptamine concentration,[7],1.06 (inactive)
same,fold change of Putrescine concentration,Escherichia coli IAI1 [8],0.947 (inactive)
same,fold change of Putrescine concentration,[9],1.01 (inactive)
same,fold change of Cadaverine concentration,Escherichia coli IAI1 [10],1.05 (inactive)
same,fold change of Cadaverine concentration,[11],1.08 (inactive)
same,fold change of 2-Phenylethylamine concentration,[12],1.17 (inactive)
"c1ccc(CNc2ncnc3nc[nH]c23)cc1 [Aminopurine, 6-benzyl] (20 µM)",growth,[1],1.09
same,growth,Escherichia coli IAI1 [2],0.978
same,growth,[3],0.971
same,growth,[4],0.966
same,fold change of Histamine concentration,[5],1.06 (inactive)
same,fold change of Tryptamine concentration,[6],0.971 (inactive)
same,fold change of Tryptamine concentration,[7],0.932 (inactive)
same,fold change of Putrescine concentration,Escherichia coli IAI1 [8],1.03 (inactive)
same,fold change of Putrescine concentration,[9],1.02 (inactive)
same,fold change of Cadaverine concentration,Escherichia coli IAI1 [10],1.02 (inactive)
same,fold change of Cadaverine concentration,[11],1 (inactive)
same,fold change of 2-Phenylethylamine concentration,[12],0.856 (inactive)
C=C1[C@H](CO)[C@@H](O)C[C@@H]1n1cnc2c(=O)[nH]c(N)nc21 [Entecavir] (20 µM),growth,[1],0.907
same,growth,Escherichia coli IAI1 [2],0.934
same,growth,[3],1.04
same,growth,[4],1.04
same,fold change of Histamine concentration,[5],0.969 (inactive)
same,fold change of Tryptamine concentration,[6],0.982 (inactive)
same,fold change of Tryptamine concentration,[7],0.999 (inactive)
same,fold change of Putrescine concentration,Escherichia coli IAI1 [8],0.972 (inactive)
same,fold change of Putrescine concentration,[9],1 (inactive)
same,fold change of Cadaverine concentration,Escherichia coli IAI1 [10],1.04 (inactive)
same,fold change of Cadaverine concentration,[11],0.985 (inactive)
same,fold change of 2-Phenylethylamine concentration,[12],0.98 (inactive)
